Reference: PubChem BioAssay
Unmarked numbers belong to inactive results. For some of these results: Results with a measured potency or affinity are listed apart. Activity calls are given as the source filed them. Unless noted, how the calls were made is not given here.

How the values were obtained:
[1] = antimalarial activity against Dd2 strain (AID 2302;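 active means growth inhibition above 50% at the single 2 µM test dose, taken to imply half-maximal potency below 2 µM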;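 further: 0% = DMSO untreated growth and 100% = chloroquine plus artemisinin killed control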); settings: P. falciparum Dd2 in RBCs, LDH growth readout, 72 h; at 2 µM; active compounds read high
[2] = human hepatoma cell viability loss – ATP luminescence, cytotoxicity control for P. falciparum antimalarial project, primary screen (AID 2303;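 active means inhibition above 50%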;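 further: 0% = DMSO wells and 100% = digitonin-killed cells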); settings: HepG2 viability, 24-48 h, at 10 µM, active compounds read high
[3] = target: L-lactate dehydrogenase (Plasmodium falciparum (isolate CDC / Honduras)) (UniProt Q27743); assay: PfLDH activity inhibition – cell lysate, 3D7 strain, counter-screen for P. falciparum growth inhibition project (AID 2304);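 further: 0% = vehicle and 100% = reference inhibitor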; settings: P. falciparum 3D7 crude extract, LDH APAD/NBT absorbance; at 2 µM; active compounds read high
[4] = inhibition of 3D7 malaria parasite growth – strain 3D7 (AID 2306);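 further: 0% = DMSO wells and 100% = chloroquine plus artemisinin control wells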; settings: P. falciparum 3D7 erythrocytic growth, LDH absorbance, 72 h; at 2 µM; active compounds read high
[5] = target: Calcium-dependent protein kinase 1 (Plasmodium falciparum (isolate 3D7)) (UniProt P62344); assay: PfCDPK1 kinase inhibitors, biochemical, TCAMS library (AID 1159585; cut-off not given, nearly all actives have IC50 up to about 0.98 µM;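 further: inhibitors leave more ATP so luminescence rises with inhibition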); settings: recombinant PfCDPK1, Kinase-Glo ATP depletion luminescence
[6] = target: Plasmodium falciparum protein kinase 6 (PK6, PF3D7_1337100) (UniProt Q8IDW1); assay: PfPK6 kinase inhibitors, biochemical, TCAMS library (AID 1159586); settings: recombinant PfPK6, Kinase-Glo ATP depletion luminescence
[7] = target: Protein kinase 7 (PK7), Plasmodium falciparum 3D7 (PF3D7_0213400) (UniProt Q7YTF7); assay: inhibition of Plasmodium PK7 catalytic activity – biochemical, TCAMS antimalarial set, Kinase-Glo luminescence (AID 1159587); settings: recombinant PfPK7, Kinase-Glo ATP depletion luminescence
[8] = target: Calcium-dependent protein kinase 4 (Plasmodium falciparum (isolate 3D7)) (UniProt Q8IBS5); assay: PfCDPK4 kinase inhibitors, biochemical, TCAMS library (AID 1159588; cut-off not given, nearly all actives have IC50 up to about 0.91 µM); settings: recombinant PfCDPK4, Kinase-Glo ATP depletion luminescence
Chain of Calcium-dependent protein kinase 4 (Plasmodium falciparum (isolate 3D7)) (Q8IBS5 whole entry, looked up): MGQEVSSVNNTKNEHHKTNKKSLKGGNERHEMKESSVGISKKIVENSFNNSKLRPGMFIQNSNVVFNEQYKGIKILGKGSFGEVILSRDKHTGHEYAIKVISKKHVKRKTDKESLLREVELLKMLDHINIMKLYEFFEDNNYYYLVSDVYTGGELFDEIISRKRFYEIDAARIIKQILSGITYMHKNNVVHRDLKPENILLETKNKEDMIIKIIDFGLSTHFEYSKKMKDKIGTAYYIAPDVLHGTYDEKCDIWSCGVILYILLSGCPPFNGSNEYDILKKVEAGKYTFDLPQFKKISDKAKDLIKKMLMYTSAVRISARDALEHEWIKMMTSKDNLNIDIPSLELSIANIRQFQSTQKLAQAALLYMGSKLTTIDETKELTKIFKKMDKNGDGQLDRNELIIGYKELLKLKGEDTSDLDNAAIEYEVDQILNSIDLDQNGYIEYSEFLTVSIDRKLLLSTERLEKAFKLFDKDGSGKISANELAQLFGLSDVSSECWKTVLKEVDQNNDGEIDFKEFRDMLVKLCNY

Chain of L-lactate dehydrogenase (Plasmodium falciparum (isolate CDC / Honduras)) (Q27743 whole entry, looked up): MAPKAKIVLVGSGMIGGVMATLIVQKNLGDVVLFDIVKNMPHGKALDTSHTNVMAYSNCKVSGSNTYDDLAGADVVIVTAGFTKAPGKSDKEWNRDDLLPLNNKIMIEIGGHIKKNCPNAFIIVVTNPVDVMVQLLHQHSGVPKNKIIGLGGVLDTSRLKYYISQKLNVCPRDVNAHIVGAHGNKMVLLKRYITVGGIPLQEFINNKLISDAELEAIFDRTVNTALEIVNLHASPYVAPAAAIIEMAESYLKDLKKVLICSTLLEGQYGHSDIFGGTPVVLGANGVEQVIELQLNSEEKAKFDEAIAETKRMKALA
Chain of Plasmodium falciparum protein kinase 6 (PK6, PF3D7_1337100) (Q8IDW1 1-305): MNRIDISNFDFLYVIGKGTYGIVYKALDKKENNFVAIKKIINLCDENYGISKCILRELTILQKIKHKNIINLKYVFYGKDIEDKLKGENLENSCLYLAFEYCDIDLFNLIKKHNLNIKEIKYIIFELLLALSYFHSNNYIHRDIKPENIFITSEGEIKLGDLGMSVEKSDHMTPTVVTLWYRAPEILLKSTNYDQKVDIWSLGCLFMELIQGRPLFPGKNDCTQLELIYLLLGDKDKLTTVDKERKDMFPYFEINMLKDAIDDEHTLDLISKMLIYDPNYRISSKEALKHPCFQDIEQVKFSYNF
Chain of Protein kinase 7 (PK7), Plasmodium falciparum 3D7 (PF3D7_0213400) (Q7YTF7 1-343): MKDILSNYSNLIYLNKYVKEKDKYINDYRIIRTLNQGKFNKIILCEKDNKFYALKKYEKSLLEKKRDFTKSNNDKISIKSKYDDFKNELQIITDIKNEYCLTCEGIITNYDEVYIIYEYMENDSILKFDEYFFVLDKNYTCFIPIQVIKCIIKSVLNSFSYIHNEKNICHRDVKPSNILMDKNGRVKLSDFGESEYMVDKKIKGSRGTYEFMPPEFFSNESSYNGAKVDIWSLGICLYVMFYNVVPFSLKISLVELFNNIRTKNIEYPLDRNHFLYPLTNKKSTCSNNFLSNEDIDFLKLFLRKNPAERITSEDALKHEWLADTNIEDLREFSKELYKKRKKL
Chain of Calcium-dependent protein kinase 1 (Plasmodium falciparum (isolate 3D7)) (P62344 whole entry, looked up): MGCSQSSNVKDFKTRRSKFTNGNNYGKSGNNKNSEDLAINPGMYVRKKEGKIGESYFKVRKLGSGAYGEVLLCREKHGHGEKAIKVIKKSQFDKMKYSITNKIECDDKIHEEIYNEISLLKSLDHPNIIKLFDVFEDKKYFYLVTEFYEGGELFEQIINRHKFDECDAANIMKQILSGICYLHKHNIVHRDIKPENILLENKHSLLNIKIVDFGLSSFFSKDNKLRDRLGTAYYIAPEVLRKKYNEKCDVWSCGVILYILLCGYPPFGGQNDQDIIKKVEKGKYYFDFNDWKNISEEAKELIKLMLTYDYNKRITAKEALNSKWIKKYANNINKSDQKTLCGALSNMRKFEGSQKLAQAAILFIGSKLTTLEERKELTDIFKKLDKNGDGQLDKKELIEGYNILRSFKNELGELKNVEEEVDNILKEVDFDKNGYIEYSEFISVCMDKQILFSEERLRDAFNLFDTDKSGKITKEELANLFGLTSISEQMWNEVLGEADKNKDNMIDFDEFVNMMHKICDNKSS

Structure (SMILES) | growth inhibition [1] | inhibition [2] | inhibition [3] | growth inhibition [4] | outcome [5] | outcome [6] | outcome [7] | outcome [8]
COc1ccc(N2CCN(CCCC/C=C/c3ccc(NC(=O)c4cc(Cl)cc(Cl)c4)cc3)CC2)c(OC)c1 | 39% | 20% | 5% | 99% (active) | inactive | inactive | inactive | inactive
Cc1nc(C(=O)N2CCCC[C@H]2CNC(=O)c2ccc(-c3ccc(N4CCCC4=O)cc3C)cc2)c(-c2ccc(F)cc2)s1 | 94% (active) | 6% | 8% | 98% (active) | inactive | inactive | inactive | inactive
Oc1ccc(CCCNc2nc(NCc3ccccc3-c3ccccc3)nc(NC3CCNCC3)n2)cc1 | 2% | -1% | 6% | 97% (active) | inactive | inactive | inactive | inactive
COc1ccc2nccc(CCC3(O)CCC(NCc4cc5c(cc4F)SCC(=O)N5)CC3)c2c1 (stereo not given) | 48% | 9% | -2% | 87% (active) | inactive | inactive | inactive | inactive
CN(C)Cc1cc2c(O)c(Cc3ccccc3)ccc2o1 | 69% (active) | 3% | -8% | 85% (active) | inactive | inactive | inactive | inactive
C[C@@H](NCCc1cccc(Cl)c1)[C@@H](O)c1ccc(OCCCCCCOc2ccc([C@H](O)[C@@H](C)NCCc3cccc(Cl)c3)cc2)cc1 | 100% (active) | 96% (active) | -1% | 100% (active) | inactive | inactive | inactive | inactive
Cc1cccc2[nH]c(-c3ccc(-c4ccc(NC(=O)CN5CCN(C)CC5)cc4)cc3)nc12 | 83% (active) | 29% | 1% | 100% (active) | inactive | inactive | inactive | inactive
COc1cc2ncnc(Nc3ccc(OCc4ccccc4Br)c(OC)c3)c2cc1OC | 62% (active) | 11% | -1% | 100% (active) | inactive | inactive | inactive | inactive
COC(=O)c1cccc(NC(=O)NC2CCN(c3ccnc(Nc4cc(OC)c(OC)c(OC)c4)n3)C2)c1 (stereo not given) | 68% (active) | 7% | 3% | 99% (active) | inactive | inactive | inactive | inactive
Clc1ccc(CNc2ccnc(NCCc3coc4ccccc34)n2)c(Cl)c1 | 39% | 26% | -3% | 86% (active) | inactive | inactive | inactive | inactive
Cc1ccc2c(O)c([N+](=O)[O-])c(=O)[nH]c2c1 | -1% | 3% | -4% | 98% (active) | inactive | inactive | inactive | inactive
CC(Cc1ccc(C(=O)Nc2ccc(CC(C)NCCc3cccc(Cl)c3)cc2)cc1)NCCc1ccc(C(F)(F)F)cc1 (stereo not given) | 88% (active) | 98% (active) | -4% | 101% (active) | inactive | inactive | inactive | inactive
CCNc1cc(C(=O)N[C@@H](Cc2ccccc2)[C@H](O)CN[C@@H](C)c2cccc(OC)c2)cc(N2CCCC2=O)c1 | 65% (active) | 5% | -1% | 95% (active) | inactive | inactive | inactive | inactive
NC1CCN(c2cnn(Cc3cccc(NC(=O)Nc4ccc(-c5ccccc5)cc4)c3)c(=O)c2Cl)CC1 | 11% | 5% | -3% | 89% (active) | inactive | inactive | inactive | inactive
O=C(c1cccc(-c2noc(C(F)(F)F)n2)c1)N1CCN(c2nsc3ccccc23)CC1 | 81% (active) | 18% | -2% | 90% (active) | inactive | inactive | inactive | inactive
NC1=NC(c2ccccc2)(c2ccccn2)C(=O)N1CCCc1ccccc1 (stereo not given) | 64% (active) | -1% | -2% | 85% (active) | inactive | inactive | inactive | inactive
CC(C)(C)Nc1nc(Nc2cccc([N+](=O)[O-])c2)nc(-n2ccnc2)n1 | 41% | 10% | -9% | 98% (active) | inactive | inactive | inactive | inactive
Cc1cc(N2CCCC2)nc(Nc2ccc(NC(=O)Cc3ccccc3)cc2)n1 | 72% (active) | 71% (active) | -4% | 102% (active) | inactive | inactive | inactive | inactive
COc1cc2c(OC)cccc2cc1CNCCCCCCNCc1cc2cccc(OC)c2cc1OC | 7% | 59% (active) | 1% | 95% (active) | inactive | inactive | inactive | inactive
COc1ccc(-c2ccc(S(=O)(=O)Nc3cc4c(cc3OC(C)C)CCNCC4)cc2)cc1 | -1% | 16% | 3% | 86% (active) | inactive | inactive | inactive | inactive
